Measurements from paper PMC5540273 (PLoS ONE, 2017).

Assays:
Conditions in all cases: concentration: 1 μM, replicates: in singlicate; n = 1
ASK2 = test system: T1, ASK2
T1 construct: gene MAP3K6

AURKA = test system: AURKA
AURKB = test system: AURKB
AURKC = test system: AURKC
AXL = test system: AXL
BIKE = test system: T2, BIKE
T2 construct: gene BMP2K

BLK = test system: BLK
BMPR1A = test system: BMPR1A
BMPR1B = test system: BMPR1B
BMPR2 = test system: BMPR2
BMX = test system: BMX
BRAF = test system: BRAF
BRK = test system: T3, BRK
T3 construct: gene PTK6

BRSK1 = test system: BRSK1
BRSK2 = test system: BRSK2
BTK = test system: BTK
BUB1 = test system: BUB1
CAMK1B = test system: CAMK1B
CAMK1D = test system: CAMK1D
CAMK1G = test system: CAMK1G
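Note: KINOMEscan kinase panel screen.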

| Structure (SMILES) | %Inh (ASK2) [%] | %Inh (AURKA) [%] | %Inh (AURKB) [%] | %Inh (AURKC) [%] | %Inh (AXL) [%] | %Inh (BIKE) [%] | %Inh (BLK) [%] | %Inh (BMPR1A) [%] | %Inh (BMPR1B) [%] | %Inh (BMPR2) [%] | %Inh (BMX) [%] | %Inh (BRAF) [%] | %Inh (BRK) [%] | %Inh (BRSK1) [%] | %Inh (BRSK2) [%] | %Inh (BTK) [%] | %Inh (BUB1) [%] | %Inh (CAMK1B) [%] | %Inh (CAMK1D) [%] | %Inh (CAMK1G) [%] |
| --- | --- | --- | --- | --- | --- | --- | --- | --- | --- | --- | --- | --- | --- | --- | --- | --- | --- | --- | --- | --- |
| NCCC(NC(=O)c1cc(Br)c(-c2ccnc3[nH]ccc23)s1)c1ccccc1.O=C(O)C(F)(F)F.O=C(O)C(F)(F)F (stereo not shown) [GSK1307810] | 11 | 87 | 13 | 99.7 | 76 | 100 | 0 | 0 | 0 | 52 | 25 | 0 | 34 | 1 | 19 | 24 | 68 | 52 | 34 | 21 |
| Cc1nn2c(=O)cc(N3CCO[C@H](C)C3)nc2n1Cc1cccc(Cl)c1Cl [GSK2373693] | 0 | 35 | 17 | 6 | 4 | 17 | 17 | 35 | 0 | 35 | 15 | 2 | 13 | 3 | 0 | 0 | 28 | 42 | 9 | 0 |
| Cc1cccc(Nc2nc(NCCN)ncc2C(N)=O)c1 [GSK1292139] | 8 | 18 | 0 | 25 | 9 | 77 | 1 | 0 | 0 | 70 | 0 | 3 | 0 | 10 | 0 | 0 | 66 | 98.1 | 84 | 23 |
| COc1cc(Nc2nccc(N3CCC(NC(=O)Nc4ccc5c(c4)OCO5)C3)n2)cc(OC)c1OC (stereo not shown) [GSK1379766] | 12 | 86 | 69 | 90.1 | 0 | 74 | 0 | 0 | 0 | 30 | 0 | 12 | 0 | 0 | 0 | 0 | 43 | 34 | 19 | 9 |
| CCNC(=O)/C=C/c1n[nH]c2cc(Sc3ccccc3C(=O)NC)ccc12 | 0 | 86 | 97.4 | 84 | 76 | 48 | 7 | 12 | 30 | 1 | 18 | 11 | 15 | 38 | 24 | 0 | 48 | 9 | 22 | 20 |
| N#Cc1cnc2cc(-c3cnc(CNCCN4CCOCC4)s3)ccc2c1Nc1ccc(Oc2ccccc2)cc1 [GW664114] | 9 | 0 | 39 | 25 | 98 | 9 | 99 | 0 | 0 | 8 | 62 | 0 | 0 | 0 | 44 | 93.9 | 37 | 24 | 12 | 24 |
| Cn1cc(-c2ccc3c(c2)CCN3C(=O)Cc2cc(F)cc(C(F)(F)F)c2)c2c(N)ncnc21 [GSK2635225] | 0 | 20 | 56 | 54 | 94 | 23 | 40 | 0 | 0 | 0 | 15 | 0 | 44 | 0 | 5 | 0 | 11 | 41 | 11 | 0 |
| Cn1cc(-c2cnc(N)c3c(-c4ccc5c(c4)CCN5C(=O)Cc4ccccc4)csc23)cn1 [GSK2593074] | 17 | 24 | 97.8 | 92.2 | 95.9 | 0 | 93 | 1 | 6 | 6 | 57 | 0 | 92.2 | 0 | 7 | 0 | 0 | 0 | 11 | 0 |
| COc1cccc(CC(=O)N2CCc3cc(-c4cn(C)c5ncnc(N)c45)ccc32)c1 [GSK2608899] | 12 | 52 | 87 | 48 | 96.2 | 21 | 36 | 6 | 6 | 0 | 0 | 6 | 53 | 8 | 0 | 0 | 0 | 43 | 19 | 20 |
| O=C(Nc1n[nH]c2nc(-c3ccccc3)ccc12)C1CC1 [SB-708999] | 32 | 22 | 15 | 8 | 0 | 40 | 0 | 0 | 6 | 10 | 9 | 4 | 0 | 54 | 37 | 40 | 0 | 35 | 0 | 79 |
| CN(c1ccc2c(c1)nc(NCc1ccccc1)n2C)c1ccnc(Nc2ccc(CS(C)(=O)=O)cc2)n1.Cl [GW811603] | 0 | 87 | 79 | 63 | 85 | 24 | 39 | 0 | 4 | 22 | 0 | 96.8 | 79 | 0 | 0 | 64 | 0 | 46 | 5 | 0 |
| Cc1cc(-c2ccnc(Nc3cccc(C#N)c3)n2)cc(C)c1O [GSK1440913] | 11 | 47 | 19 | 70 | 51 | 99.5 | 0 | 0 | 0 | 16 | 25 | 4 | 25 | 2 | 0 | 14 | 52 | 24 | 8 | 22 |
| CC(C)c1nc(-c2ccc(F)c(NS(=O)(=O)c3c(F)cccc3F)c2)c(-c2ccnc(Nc3ccc(N4CCOCC4)nc3)n2)s1 [GSK1804250] | 25 | 11 | 29 | 88 | 82 | 44 | 99.5 | 40 | 99.7 | 1 | 90 | 99.9 | 94.8 | 14 | 0 | 90 | 92.7 | 31 | 26 | 4 |
| Cc1cc(-c2c(-c3ccc(F)cc3)ncn2CCCN2CCOCC2)nc(N)n1 [SB-222517] | 14 | 28 | 39 | 3 | 0 | 0 | 8 | 20 | 0 | 35 | 5 | 0 | 0 | 0 | 17 | 0 | 0 | 0 | 12 | 44 |
| COc1cccc(C2=C(Nc3cccc(O)c3)C(=O)NC2=O)c1 [SB-390771] | 0 | 16 | 24 | 0 | 1 | 0 | 0 | 0 | 0 | 36 | 4 | 0 | 33 | 7 | 7 | 0 | 42 | 29 | 13 | 0 |
| N#CC1(c2cccc(C(=O)Nc3cccc(Oc4ccc5nc(NC(=O)C6CC6)sc5n4)c3)c2)CC1 | 3 | 0 | 57 | 48 | 62 | 1 | 95.2 | 0 | 0 | 0 | 0 | 99.9 | 18 | 13 | 0 | 6 | 0 | 0 | 2 | 0 |
| Cc1cccc(Nc2nc(N[C@H]3CCCC[C@H]3N)ncc2C(N)=O)c1.Cl [GSK986310] | 6 | 0 | 24 | 62 | 59 | 50 | 67 | 12 | 0 | 28 | 13 | 0 | 20 | 16 | 13 | 0 | 89 | 91.4 | 61 | 23 |
